# High-throughput results from PubChem.
# Sampled rows, rich in hits. Any-hit rate of the full collection: about 19%.
# TDP1 inh: blocks human tyrosyl-DNA phosphodiesterase 1. AID 485290. Q9NUW8. Potency, µM (series often up to 130 µM), usual class: inhibitors. 350,000 tested, 0.28% active. recombinant TDP1, AlphaScreen DNA substrate cleavage; note: nearly all actives have a fitted effect of over 40% in size
#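 Enzyme-compound mixtures sat 15 min at room temperature, followed by a 5 min reaction with 15 nM final substrate and 10 min with AlphaScreen beads. Recombinant human Tdp1 was used at 1 nM final.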
# DT40 TDP1 no CPT: qHTS for Inhibitors of human tyrosyl-DNA phosphodiesterase 1 (TDP1): qHTS in cells in absence of CPT; Potency, µM (top dose mostly 46.2 µM), actives largely listed as inhibitors; DT40 Tdp1-/- hTDP1 cells, no CPT, ATP luminescence, 48 h; 420,000 tested, 15% active; note: nearly all actives have a fitted effect of over 55% in size
#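 Growth kinetics read by CellTiter-Glo luminescence after ≥48 hr at 37 °C. Cells: DT40 Tdp1-/- stably carrying human TDP1, 400 per well, compound exposure in the absence of CPT (DMSO vehicle).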
# DT40 TDP1 CPT: DT40-hTDP1 cell growth loss with CPT; chicken DT40 Tdp1-/-;hTDP1 cells + 20 nM CPT, ATP luminescence, 48 h; Potency, µM (top dose mostly 46.2 µM), hits mostly inhibitors; 420,000 tested, 12% active; note: nearly all actives have a fitted effect of over 55% in size
#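 Chicken DT40 Tdp1-/- cells complemented with human TDP1, 400 cells/well, exposed to compounds plus 20 nM camptothecin for at least 48 h at 37 C; viability read as ATP content by CellTiter-Glo luminescence.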
# Gal4-VP16 FLuc: Gal4-VP16 reporter inhibition counter-screen. Drosophila S2 Gal4-VP16 UAS-luciferase, luminescence, 20 h. Potency, µM (titrated, usually from 53.6 µM), hits mostly inhibitors. 310,000 tested, 3.5% active. AID 2546;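 note: Gal4-VP16 expression switched on by copper sulfate through the metallothionein promoter; nearly all actives have a fitted effect of over 50% in size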
# RORgamma inh: inhibitors of mouse ROR gamma transcriptional activity. 310,000 tested, 5.4% active. P51450. Potency, µM (titrated, usually from 53.6 µM), usual class: inhibitors. AID 2551. Drosophila S2 Gal4-RORgamma UAS-luciferase reporter, 20 h; note: nearly all actives have a fitted effect of over 60% in size
# Target sequence (P51450 whole entry, looked up, the tested form may be a part): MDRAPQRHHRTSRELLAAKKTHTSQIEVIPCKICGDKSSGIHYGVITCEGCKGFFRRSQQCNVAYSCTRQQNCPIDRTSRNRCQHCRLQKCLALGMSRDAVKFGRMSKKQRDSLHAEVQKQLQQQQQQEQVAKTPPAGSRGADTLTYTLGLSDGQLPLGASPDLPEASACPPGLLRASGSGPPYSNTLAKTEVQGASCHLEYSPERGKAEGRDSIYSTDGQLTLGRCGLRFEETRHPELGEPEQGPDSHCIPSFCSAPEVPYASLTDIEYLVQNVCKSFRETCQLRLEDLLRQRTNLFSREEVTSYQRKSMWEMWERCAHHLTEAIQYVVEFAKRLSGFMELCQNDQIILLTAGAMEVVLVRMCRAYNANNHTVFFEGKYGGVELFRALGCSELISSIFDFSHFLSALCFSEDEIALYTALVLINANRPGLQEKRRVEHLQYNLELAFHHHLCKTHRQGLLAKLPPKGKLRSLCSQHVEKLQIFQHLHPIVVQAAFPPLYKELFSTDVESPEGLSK
#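 Luminescence from a UAS-regulated Photinus luciferase reporter in stably transfected Drosophila Schneider cells is measured; decreased signal marks ROR gamma inhibition. Fusion expression is induced by 700 uM copper sulfate for 20 hr.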
# A number is an active result; . = inactive; ? = inconclusive; / = no result shown; [ ] = dose if it differs, or a comment. Calls come from the whole dose curve; as a rule, active = well fitted curve in the direction sought with a large enough effect; inconclusive = small, poorly fitted or top-dose-only effect, or another doubt; inactive = no such curve, though single readings can be large; an effect the other way counts as inactive or inconclusive.
SMILES,TDP1 inh,DT40 TDP1 no CPT,DT40 TDP1 CPT,Gal4-VP16 FLuc,RORgamma inh
Cc1ccc(NC(=S)NC(=O)c2c(-c3ccccc3Cl)noc2C)cc1,.,?,.,11µM,4µM
Cc1cccc(OCC(=O)NC(=S)Nc2ccccc2N2CCOCC2)c1C,.,.,.,.,.
CC(C)c1ccc(/C=C/C(=O)NC(=S)NN2CCOCC2)cc1,.,?,?,4.5µM,4µM
CC(=O)Nc1nc(=S)ss1,.,.,.,.,.
COc1cc(Cl)c(C)cc1NC(=O)CSc1cc(Cl)ccc1Cl,.,23µM,?,.,.
O=[N+]([O-])c1cccc2ccc(/C=C/c3ccc(F)cc3)nc12,.,?,?,.,?
CCOc1ccc(NC(=O)CC2C(=O)N(c3cccc(C)c3)C(=O)N2CCC2=CCCCC2)cc1 (stereo not drawn),.,23µM,?,/,/
CC(C)CNc1oc(-c2ccco2)nc1C#N,.,.,.,.,.
CCOC(=O)c1ccc(N2C(=O)c3n[nH]c(-c4cccs4)c3C2c2cccc(OC)c2)cc1 (stereo not drawn),.,10µM,26µM,/,/
O=C(c1csc2c1CCCC2)N1CCCCC1,.,.,?,.,.
CN(C)S(=O)(=O)c1ccc(Cl)c(NC(=O)CN2CCN(c3ccccn3)CC2)c1,/,23.1µM,?,.,?
CCCN(C(=O)c1cn(CC)c2nc(C)ccc2c1=O)c1c(N)n(Cc2ccccc2)c(=O)[nH]c1=O,.,.,.,.,.
O=S(=O)(Cc1cc(N2CCOCC2)nc(-c2ccccn2)n1)c1ccccc1,.,18µM,10µM,.,16µM
CCC(C)n1c(SC(C)C#N)nc2ccccc2c1=O (stereo not drawn),.,23µM,?,.,.
CCOC(=O)C(=CNc1cccnc1Oc1ccc(C)c2c1CCC2)C(=O)OCC,.,20.6µM,14.6µM,.,.
CCCCN(C(=O)c1cccs1)c1c(N)n(Cc2ccccc2)c(=O)[nH]c1=O,.,.,.,/,/
CC(=O)c1ccccc1NC(=O)COC(=O)C1CCCN1S(=O)(=O)c1ccccc1F (stereo not drawn),.,.,.,/,/
COC(=O)Nc1ccc(N2CCOCC2)c(S(=O)(=O)N2CCOCC2)c1,.,.,.,.,.
Cc1ccc(N(C(=O)c2nsc(Cl)c2Cl)C(C(=O)NC2CCCC2)c2ccc(O)cc2)cc1C (stereo not drawn),.,?,?,?,?
C=CCn1cc(C(=O)NCCCOC)c(=O)c2cc(S(=O)(=O)N(CC)CC)ccc21,.,.,.,.,.
CCCn1nc(NC(=O)c2cccs2)c2cc3cc(C)ccc3nc21,.,16µM,?,.,.
Cc1nc(N(C)C)c2sc(=S)n(C)c2n1,.,.,.,.,.
COc1ccccc1NS(=O)(=O)c1ccc2oc(SCC(C)=O)nc2c1,.,?,.,?,?
O=C(Nc1nncs1)c1ccc2c(c1)OCO2,.,.,.,.,.
CN(C)CCCOc1ccc(-c2cc3nc(NCc4cccnc4)n(C)c(=O)c3s2)cn1,/,18µM,?,/,/
SMILES,TDP1 inh,DT40 TDP1 no CPT,DT40 TDP1 CPT,Gal4-VP16 FLuc,RORgamma inh
COc1cc(OC)c(NC(=O)C(C)n2nc(-c3ccc(C)c(C)c3)ccc2=O)cc1Cl (stereo not drawn),.,13µM,14.6µM,/,/
Cn1ccnc1SCC(=O)Nc1sccc1C#N,.,.,.,.,.
CCC(C)NC(=O)c1sc2nc(C)c(C(=O)Nc3ccc(C)cc3C)c(-c3ccc(Cl)cc3)c2c1N (stereo not drawn),.,?,23.1µM,/,/
COCCCN(C(=S)Nc1cccc(Cl)c1)C(C)c1ccncc1 (stereo not drawn),.,.,.,.,.
COc1ccc(C(=O)Nc2ccccc2SCc2cc(=O)n3nc(C)sc3n2)cc1OC,.,.,.,.,.
C/C(=N\Nc1cccc2cccnc12)c1ccccn1,.,0.92µM,0.731µM,3.98µM,0.631µM
C[C@@H]1CN([C@@H](C)CO)C(=O)c2cc(Br)cnc2O[C@@H]1CN(C)Cc1ccc(Oc2ccccc2)cc1,/,16µM,.,/,/
CCCC(=O)Nc1nn(C)c2nc3c(C)cccc3cc12,.,.,.,.,.
C/C(=N\Nc1nc2ccccc2[nH]1)c1ccc(N2CCOCC2)cc1,.,16.4µM,?,?,3.16µM
N#Cc1cc([N+](=O)[O-])ccc1N1CCCC1,.,?,.,.,.
